Reference: PubChem BioAssay AID588405 (Sanford-Burnham Center for Chemical Genomics, 2011)
Screen size: about 360,000 compounds; about 6,200 (1.7%) were called active. For the sample, actives were picked, then their nearest neighbours and some compounds at random. Unmarked numbers belong to inactive results.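 How the source made its calls: active means inhibition of at least 50% at 20 µM; inactive means the rest.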

Experiment: Peg3 promoter-driven luciferase inhibitors, primary screen, cell-based, HeLa, luciferase luminescence (AID 588405)
Conditions: HeLa PEG-Prom luciferase reporter, overnight, at 20 µM, active compounds read high

Compound | inhibition
COC(=O)c1ccc(OCC(=O)NC(C)(C)C)cc1 | -42.5%
COc1cccc(NC(=O)Nc2ccc(F)cc2)c1 | -212%
c1ccc(-n2cccc2)c(N2CCCCC2)c1 | 2.67%
CCN(CC(=O)NC1CCS(=O)(=O)C1)c1nc(-c2cccnc2)nc2ccccc12 (stereo unspecified) | -4.15%
O=C(NCCCN1CCCCC1)c1ccc2c(c1)NC(=O)C(N1CCOCC1)S2 (stereo unspecified) | -8.33%
CCOc1ccc2[nH]c(=S)sc2c1 | -57%
CCn1c(/C=C/c2ccc([N+](=O)[O-])o2)nc2ccccc2c1=O | 93.3% (active)
O=C1NC(c2ccccc2)=NC1(Nc1ccccn1)C(F)(F)F (stereo unspecified) | -4.5%
COc1cc(CNCCN(C)C)ccc1OCc1c(F)cccc1Cl | 2.85%
CCc1nc2ccc(C(=O)N3CCC(O)(Cc4ccccc4)CC3)cn2c1N(C)C(=O)Cc1ccccc1 | 4.95%
CCCNC(=O)C1(C)CCN1C(=O)Cc1ccc(-c2ccccc2)cc1 (stereo unspecified) | -9.6%
COc1ccc(-c2nc3ccc(Br)cn3c2Cc2ccc(C)cc2)cc1OC | -58.2%
O=C(CCl)Nc1cccc(CP(=O)(c2ccccc2)c2ccccc2)c1 | 22.4%
Cc1ccc(NC(=S)N(CCCN2CCCC2)Cc2cccn2Cc2ccc(Cl)cc2)cc1 | 83.4% (active)
Cc1cc2oc(=O)cc(CN(C)Cc3ccccc3)c2cc1Cl | -133%
CC1(C(=O)NS(=O)(=O)c2cccc(F)c2)CCN1C(=O)c1cccc2ccccc12 (stereo unspecified) | -0.5%
CN(c1ccc2nc3ccccc3c(=O)n2n1)C1CCCCC1 | 81.5% (active)
CCc1nc2ccc(C(=O)N(C)CCN(C)C)cn2c1N(CC)CCOC | -8.52%
COc1ccc(S(=O)(=O)N(C)C[C@H]2Oc3c(NC(=O)Nc4ccc5c(c4)OCO5)cccc3C(=O)N([C@H](C)CO)C[C@@H]2C)cc1 | -2.6%
Cc1cc(C)c2[nH]c(=O)c(CN(Cc3ccccc3)C(=S)NCCCN(C)C)cc2c1 | 66.4% (active)
CCN(CC)S(=O)(=O)c1ccc(NC(=O)c2cnc(C)cn2)cc1 | -6.33%
OCCN1CCN(C(=S)c2ccc(-c3ccccc3)cc2)CC1 | 51.7% (active)
CN(C)CCN(C(=O)C1=COCCO1)c1nc2ccc(Cl)cc2s1 | -91.5%
O=C(CNC(=O)OCc1ccccc1)Oc1cc2oc(=O)cc(-c3ccccc3)c2cc1Cl | 11.5%
COc1ccc(C(=O)Nc2ccccc2C(=O)N/N=C/c2ccc(O)c(OC)c2)cc1 | 83.7% (active)
O=C(Nc1ccc(Cl)cc1)C1Cc2c(-c3ccc4c(c3)OCO4)ccnc2O1 (stereo unspecified) | 29%
